# Experimental data taken from PubChem BioAssay (NCI).
# The panel holds about 83,000 compounds, 20% with a hit somewhere; the sample as a whole holds those more often.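 For each line, cells grew in 96-well plates with the test compound present at a single concentration for 48 hours.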 The source made the active and inactive calls. How the source made its calls: active means growth percent below 10; inactive means the rest.
# System: HL-60(TB) leukemia
# Assay: NCI-60 one-dose screen, 48 h (100 = growth as untreated, 0 = no growth, -100 = all killed)
# Settings: 10 µM unless noted
row,Compound,growth
1,Cc1cc2c(cc1Cl)C(=O)/C(=C/c1ccc(F)cc1)O2,101% (inactive)
2,CC1=C(C(=O)OC(C)C)C(c2cccc(O)c2)NC(=S)N1 (centres undefined),99.2% (inactive)
3,COc1ccc2c(c1)c(-c1cc3nc(-c4cn(C)c5ncc(Br)cc45)cc(N)n3n1)cn2C,-59.7% (active)
4,CNC(=O)c1cccc(NC(=O)c2ccc3c(c2)nnn3/C(C#N)=C/c2ccccn2)c1,-14.7% (active)
5,COc1cc2cc(C(=O)N3C[C@@H](CCl)c4c3cc(OC(=O)N(CCC(=O)N3CCN(C)CC3)[C@H]3CCSSC3)c3ccccc43)[nH]c2c(OC)c1OC,-34.5% (active)
6,O=C(CSc1nnc(-c2ccc3nc(-c4ccccc4)[nH]c3c2)o1)Nc1ccc(Cl)cc1,46.7% (inactive)
7,N#Cc1ccc(-c2nn(-c3ccc(C(=O)O)cc3)cc2CNc2ccc(Oc3ccccc3)cc2)cc1,34.4% (inactive)
8,C=C1CC[C@@H]2[C@]3(C)COC(c4cn[nH]c4-c4ccc(Br)cc4)O[C@@H]3CC[C@@]2(C)[C@@H]1C/C=C1/C(=O)OCC1O (some centres undefined),-8.14% (active)
9,COc1ccc([C@H]2C(C(=O)c3ccc(Cl)cc3)C3(N[C@@H]2c2ccccc2)C(=O)Nc2ccc(Cl)cc23)cc1 (some centres undefined),11.5% (inactive)
10,COc1cc(CNC(=O)C[C@H](C)CCC=C(C)C)ccc1OCc1cn(-c2ccc(Cl)cc2Cl)nn1,95.5% (inactive)
11,CCCn1c(=O)c2[nH]c(-c3ccc(OCc4nc5ccc(C(F)(F)F)cc5[nH]4)cc3)nc2n(CCC)c1=O,55.9% (inactive)
12,COc1cc(-c2nc3ccc(C)cc3[nH]2)ccc1OCc1nnc(-c2ccc(Br)cc2)o1,-34.8% (active)
13,Cc1ccc(S(=O)(=O)c2nc(S(=O)(=O)c3ccc(C)cc3)c(N3CCN(C)CC3)s2)cc1,17.8% (inactive)
14,Cn1cc(/C=C(/SS/C(=C/c2cn(C)c3cccc(C(=O)O)c23)C(=O)O)C(=O)O)c2c(C(=O)O)cccc21,99.2% (inactive)
15,Cc1cc(=O)oc2cc(OCCCCOc3ccc(/C=C/C(=O)Nc4ccccc4N)cc3)ccc12,0.47% (active)
16,COc1ccc(-c2c(N)c(=O)n(C)c3ccccc23)cc1,79.3% (inactive)
17,Oc1cncc(-c2ccc3ncnc(N4CCc5cc(F)c(Cl)cc54)c3c2)c1,84.7% (inactive)
18,Cc1noc2c(Cc3ccccc3)nn(CC(=O)N/N=C/c3ccc(F)cc3)c(=O)c12,93.2% (inactive)
19,O=c1c2ccccc2nc(COc2ccccc2)n1/N=C/c1ccc(N2CCOCC2)cc1,100% (inactive)
20,c1ccc(CSc2nnc(-c3ccc4nc(-c5ccccc5)[nH]c4c3)o2)cc1,83.5% (inactive)

row,Compound,growth
1,O=C1Nc2ccc(F)cc2/C1=C/C(=O)c1cc2ccccc2oc1=O,85.6% (inactive)
2,Cc1ccc(NC(=O)[C@]23CCC(C)(C)CC2C2=CCC4[C@@]5(C)C[C@@H](O)[C@H](O)[C@@](C)(CO)C5CC[C@@]4(C)[C@]2(C)CC3)cc1 (some centres undefined),-15.4% (active)
3,COc1ccc(N=Nc2c(N)nn3c(N)c(C#N)c(-c4ccc(C)cc4)nc23)cc1,52.1% (inactive)
4,O=C(COc1ccc2c(c1)CCCC(=O)N2)NCc1ccccc1,70.4% (inactive)
5,CN1CCN(c2ccc(C(=O)/C=C/c3cc(Br)ccc3F)cc2)CC1,-22.1% (active)
6,CC(=O)Nc1ccc(-n2cnc3cc(-c4ccc(O)cc4)ccc32)cc1F,-10.2% (active)
7,O=C(Cc1ccc2c(c1)CN(C1CCC(=O)NC1=O)C2=O)NCc1cccc2ccccc12 (centres undefined),-24.9% (active)
8,COc1cc2c3c(n(CCCNC(C)C)c(=O)c2cc1OC)-c1nc2c(cc1C3=O)OCO2,71.6% (inactive)
9,COc1cc(C2CC(c3ccc(Cl)cc3)=Nc3c(N)nc(N)nc3N2)ccc1Oc1nc(Nc2ccc(F)cc2)nc(N(C)C)n1 (centres undefined),16.3% (inactive)
10,CC(=O)c1cc(C(=O)N2c3ccccc3Sc3ccccc32)n2ccc(C)cc12,33.3% (inactive)
11,O=C(CNc1nc(-c2ccccc2)cs1)Nc1ccc(Cl)cc1,-46.7% (active)
12,COc1ccc(N2N=C(c3ccc4c(c3)OCO4)CC2c2cccc(NC(=O)CCNS(=O)(=O)c3ccc(Cl)cc3)c2)cc1 (centres undefined),34.4% (inactive)
13,CCCCNC(=S)Nc1ccc(OCc2nc3ccccc3[nH]2)cc1,31.7% (inactive)
14,O=C(COc1ccc(NC(=O)Nc2ccccc2)cc1)N=Nc1c(O)[nH]c2ccc([N+](=O)[O-])cc12,23.4% (inactive)
15,CC(C)CCNC(=O)N/C(N)=N/c1nc2ccccc2s1,55.6% (inactive)
16,C=C1CCC2C3(C)COC(c4cccs4)OC3CCC2(C)C1CC(Sc1ccccc1)C1=CCOC1=O (centres undefined),19.4% (inactive)
17,COCOc1cc2c(=O)c(C)c(C(=O)N[C@@H](Cc3ccccc3)C(O)C(=O)NCc3ccccc3)oc2cc1OC (some centres undefined),99.2% (inactive)
18,COc1ccc(CN2[C@H](C(=O)NCc3ccc(C(=O)NO)cc3)Cc3c([nH]c4ccccc34)[C@H]2C2CC2)cc1,11% (inactive)
19,Cn1cc(-c2cc(N)n3nc(-c4c[nH]c5ccccc45)cc3n2)c2cc(Cl)ccc21,-16.2% (active)
